In the library only some 3% were active in any assay of this set; here they are far more common.
Mcl-1 Bim block: inhibitors of Bim peptide binding to Mcl-1, primary screen, biochemical, bead-based flow cytometry, multiplex; Bim peptide-Mcl-1 binding; Induced myeloid leukemia cell differentiation protein Mcl-1 (Homo sapiens), Q07820; inhibition, % at 10 µM; actives 0.1% (n = 190,000); in the data active = inhibition above about 40%;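 note: 0% = no compound tracer wells and 100% = peptide blocker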
Target sequence (Q07820 whole entry, looked up): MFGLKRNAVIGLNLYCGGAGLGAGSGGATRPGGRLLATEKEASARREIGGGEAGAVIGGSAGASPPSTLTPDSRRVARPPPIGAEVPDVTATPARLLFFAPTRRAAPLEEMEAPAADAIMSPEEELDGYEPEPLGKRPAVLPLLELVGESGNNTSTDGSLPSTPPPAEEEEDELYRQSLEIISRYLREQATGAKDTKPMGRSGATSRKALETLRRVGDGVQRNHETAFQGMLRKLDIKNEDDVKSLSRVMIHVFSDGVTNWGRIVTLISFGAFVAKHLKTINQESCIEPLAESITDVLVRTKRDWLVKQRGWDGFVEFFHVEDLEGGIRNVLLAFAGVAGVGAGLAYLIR
Arbovirus anti: antivirals against arbovirus infection, primary screen, cell-based, full library, 10K replicate subset; actives 0.37% (n = 200,000); inhibition, % at 10 µM; arbovirus infection cell-based antiviral screen; AID 1251, 2008; in the data active = inhibition above about 30%
14-3-3 Bad inh: inhibitors of 14-3-3 zeta/Bad binding, primary screen, biochemical, TR-FRET, bovine 14-3-3 zeta; 14-3-3 protein zeta/delta (Bos taurus), P63103; TR-FRET 14-3-3zeta/Dy647-pBad peptide displacement, 1 h; actives 0.71% (n = 220,000); inhibition, % at 21.7 µM;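 active = inhibition above about 70%, limit read from the data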;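 note: 0% = full 14-3-3 plus peptide FRET controls and 100% = background without 14-3-3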
Mcl1 Noxa PPI: Mcl-1/Noxa binding inhibitors, primary screen, biochemical, TR-FRET, 1536-well; TR-FRET Mcl-1/Noxa peptide binding, 2 h; inhibition, % at 21.7 µM; actives 1.5% (n = 220,000);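 active = compounds that cut the protein-peptide binding signal by more than 50% relative to plate controls in a single-dose test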;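 note: His-tagged Mcl-1 with rhodamine Noxa BH3 peptide and terbium anti-His antibody; 0% = Mcl-1 plus Noxa peptide wells and 100% = peptide-only wells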
Mcl1 Bid PPI: Mcl-1/Bid binding inhibitors, primary screen, biochemical, TR-FRET, 1536-well | Induced myeloid leukemia cell differentiation protein Mcl-1 (Homo sapiens), Q07820 | TR-FRET Mcl-1/Bid-Dy647 peptide binding | inhibition, % at 21.7 µM | actives 0.97% (n = 220,000);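 active = compounds that cut the binding signal by more than half at the single screening dose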;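 note: His-tagged Mcl-1 with europium anti-His antibody binding Bid BH3 peptide; 0% = Mcl-1 plus peptide wells and 100% = peptide-only wells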
* marks the source's active call; other numbers are inactive results; / = not tested or not shown.

SMILES | Mcl-1 Bim block | Arbovirus anti | 14-3-3 Bad inh | Mcl1 Noxa PPI | Mcl1 Bid PPI
CCOC(=O)c1c(C)n(-c2ccc(C)cc2)c2ccc(OCC(O)CN3CCN(C)CC3)cc12 (centres undefined) | -2 | -34 | 43 | 13 | 5
CC1=CN2C(=N)/C(=C/c3ccc([N+](=O)[O-])o3)C(=O)N=C2S1 | -3 | -1 | 16 | 65* | 6
Cc1ccc(CN2CCN(/N=C\C=C\c3ccccc3)CC2)cc1 | -2 | -25 | -9 | -13 | -56
O=C(Nc1ccc(-c2csnn2)cc1)C(Cl)(Cl)Cl | / | / | -7 | 4 | -2
O=S(=O)(c1ccc(N2CCOCC2)nc1)N(Cc1ccccn1)Cc1ccccn1 | / | / | 2 | -8 | -1
O=C(CN1CCCCCC1)N/N=C/c1cccs1 | -5 | 46* | 19 | 6 | -4
O=C(NCc1n[nH]c(=S)n1-c1ccc(Br)cc1)c1ccc(S(=O)(=O)N2CCOCC2)cc1 | 0 | 1 | -11 | 20 | -16
Cc1ccc(C(=O)N2CCN(S(=O)(=O)c3ccccc3[N+](=O)[O-])CC2)o1 | -3 | 16 | -6 | -10 | -41
CCOC(=O)N1CCN(c2nc(C)c3c(n2)CCCC3=O)CC1 | 0 | 2 | -9 | 27 | 71*
O=C1NC(=O)/C(=C\c2ccc(N3CCOCC3)o2)N1 | 1 | -5 | -18 | 15 | -38
COC(=O)CP(=O)(c1ccccc1)c1ccccc1 | -3 | 5 | 5 | -9 | 2
CN(C)c1nc(Nc2ccccc2)nc(Oc2ccc(=O)[nH]n2)n1 | -1 | -4 | 11 | -16 | -15
CN(C)CCC1c2ccc(Cl)cc2CCc2cccnc21 (centres undefined) (tested in a mixture with another compound) | / | / | 1 | 1 | -10
NC(=O)c1ccc(N2CCN(c3ccc(O)cc3)CC2)c([N+](=O)[O-])c1 | 4 | -3 | -11 | 64* | -38
COC(=O)c1ccccc1NC(=O)C1COc2ccccc2O1 (centres undefined) | -1 | 12 | -7 | -18 | -16
COc1cccc(CNc2ccc(F)c(Cl)c2)c1 | 0 | -4 | 78* | 24 | 2
CCOc1ccccc1OCCOCCN1CCN(Cc2ccccc2)CC1 | 4 | -4 | 84* | 17 | 31
CCOC(=O)Cc1csc(NC(=S)NC(=O)C(C)(C)C)n1 | -5 | -6 | -4 | -8 | -40
CC(=O)Nc1ccc(-c2csc(Nc3ccccn3)n2)cc1 | / | / | 3 | 27 | -60
NC(=O)CC[C@@H]1NC(=O)[C@H](CO)NC(=O)c2cc([N+](=O)[O-])cc(I)c2NCCC[C@@H](C(N)=O)NC(=O)[C@H](Cc2ccc(O)cc2)NC1=O | 0 | 5 | 5 | 62* | 41
CCOc1cc(/C=N/Nc2ccc(C(=O)O)cc2)ccc1OC(=O)c1ccccc1C | / | / | 5 | 56* | 5
C=CCn1c(O)c(C2=c3ccccc3=NC2=O)s/c1=N/c1nccs1 | 0 | -8 | 17 | 48 | 56*
O=C(Nc1ccc([N+](=O)[O-])cc1)Nc1ccc(OC(F)F)c(Cl)c1 | -3 | 0 | 3 | 52* | 6
Cn1c(-c2ccc(F)cc2)cnc1NCc1cccc(F)c1 | 1 | -18 | 79* | 34 | 14
C#CCOCCOCCOCCNc1nc(N2CCN(C(=O)[C@H](CCCCN)n3cc([C@@H](N)C(C)CC)nn3)CC2)nc(N2CCN(C(=O)[C@H](CCCCN)n3cc([C@@H](N)CO)nn3)CC2)n1 (some centres undefined) | 0 | 2 | 65 | 35 | 88*
c1ccc(CSc2nnc3ccc(-c4ccco4)nn23)nc1 | -1 | 0 | -10 | 22 | -3
Cc1ccc(N2C(=O)CC(Cn3nc(C)cc3C)C2=O)cc1 (centres undefined) | 0 | 5 | / | 11 | 91*
Cc1ccc(NS(=O)(=O)c2cc([N+](=O)[O-])ccc2NNC(=S)Nc2cccc(Cl)c2)c(C)c1 | 0 | -42 | -3 | 88* | 46
O=C(O)c1cc(CN2CCOCC2)oc1-c1ccccc1 | -1 | -2 | 76* | 0 | -16
O=C(O)C1=C(OCc2ccc(F)c(F)c2)C(=O)NCC1 | -1 | 7 | -16 | 14 | -26
